Assay [1] in a line: ATG_RORE_CIS: Attagene CIS-FACTORIAL HepG2 Assay for human RAR-related Orphan Receptor Element (RORE) (AID 2282959). Particulars: HepG2 Attagene cis-factorial RORE reporter, mRNA; actives raise or lower the signal. Put shortly:
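Measured here: transcript induction of a cis-regulated reporter in HepG2 cells transiently transfected via FuGene 6. After 24 h, RNA was processed by RT-PCR and fluorescent capillary electrophoresis; DMSO defined baseline activity.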

The nature of assay [2]: ATG_Sox_CIS: Attagene CIS-FACTORIAL HepG2 Assay for human SRY-box transcription factor (SOX) (AID 2282960). Particulars: HepG2 Attagene cis-factorial SOX reporter, mRNA; actives raise or lower the signal. Put shortly: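 Using transiently transfected HepG2 cells, reporter transcription driven by cis elements was assessed 24 h after dosing. Signal was fluorescence of capillary-separated RT-PCR products, with DMSO defining baseline activity.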

Assay [3] deals with Transcription factor Sp1 (Homo sapiens) (UniProt P08047). Kind of assay: ATG_Sp1_CIS: Attagene CIS-FACTORIAL HepG2 Assay for human Specificity Protein 1 (Sp1) (AID 2282961). Particulars: HepG2 Sp1 cis-reporter transcription, actives raise or lower the signal. In outline: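 After transient transfection of HepG2 cells with cis-promoter reporter units and 24 h chemical treatment, reporter transcripts were quantified by RT-PCR and capillary electrophoresis fluorescence. Gain- and loss-of-signal fitted against DMSO.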
Sequence of Transcription factor Sp1 (Homo sapiens) (P08047 whole entry, looked up): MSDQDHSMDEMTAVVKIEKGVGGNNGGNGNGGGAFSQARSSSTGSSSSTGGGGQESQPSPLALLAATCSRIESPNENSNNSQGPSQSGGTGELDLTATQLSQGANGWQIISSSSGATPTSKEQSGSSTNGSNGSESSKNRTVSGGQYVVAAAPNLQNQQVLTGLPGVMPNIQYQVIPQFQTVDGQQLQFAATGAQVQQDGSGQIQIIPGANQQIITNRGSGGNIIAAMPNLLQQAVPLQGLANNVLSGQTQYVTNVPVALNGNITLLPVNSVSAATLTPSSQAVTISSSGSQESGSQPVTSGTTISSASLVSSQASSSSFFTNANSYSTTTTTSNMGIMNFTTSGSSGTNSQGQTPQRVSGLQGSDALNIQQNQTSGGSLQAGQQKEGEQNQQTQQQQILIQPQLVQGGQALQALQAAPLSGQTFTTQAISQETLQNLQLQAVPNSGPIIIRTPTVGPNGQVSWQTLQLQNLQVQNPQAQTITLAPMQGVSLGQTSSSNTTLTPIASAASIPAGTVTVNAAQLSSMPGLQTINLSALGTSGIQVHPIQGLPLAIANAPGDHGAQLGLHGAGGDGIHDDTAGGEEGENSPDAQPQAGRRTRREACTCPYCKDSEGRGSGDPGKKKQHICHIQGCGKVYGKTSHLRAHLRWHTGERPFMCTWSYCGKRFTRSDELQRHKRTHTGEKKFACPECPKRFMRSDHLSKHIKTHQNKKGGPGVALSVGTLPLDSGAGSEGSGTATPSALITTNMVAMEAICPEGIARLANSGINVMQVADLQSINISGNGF

A short description of assay [4]: ATG_SREBP_CIS: Attagene CIS-FACTORIAL HepG2 Assay for human Sterol Regulatory Element Binding (SREBP) (AID 2282962). The conditions noted are these: HepG2 Attagene cis-factorial SREBP reporter, mRNA; actives raise or lower the signal. Put shortly: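 Twenty-four hours after chemical dosing of transfected HepG2 cultures, reporter RNA was converted to cDNA, amplified, end-labelled with 6-FAM and resolved by capillary electrophoresis. Responses were fitted relative to DMSO.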

The target of assay [5] is Signal transducer and activator of transcription 3 (Homo sapiens) (UniProt P40763). As to the kind of experiment: ATG_STAT3_CIS: Attagene CIS-FACTORIAL HepG2 Assay for human Signal Transducer and Activator of Transcription 3 (STAT3) (AID 2282963). Particulars: HepG2, Attagene cis-factorial STAT3 reporter transcription; actives raise or lower the signal. Put shortly:
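Endogenous STAT3-responsive cis-element activity was read in transiently transfected HepG2 cells after 24 h treatment. Reporter transcripts were quantified via RT-PCR and capillary electrophoresis, with DMSO as negative control and bidirectional curve fitting.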

Assay [6] in a line: ATG_TA_CIS: Attagene CIS-FACTORIAL HepG2 Assay for human TA Basal Promoter (AID 2282964). Particulars: HepG2 Attagene CIS-factorial TA basal promoter reporter; actives raise or lower the signal. Put shortly: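 Multiplexed mRNA reporter assay, HepG2, 24 h. Reporter cDNA amplified, 6-FAM primer-extended, HpaI-cut, CE-sized; DMSO = negative control and baseline.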
Assay [7] in a line: ATG_TCF_b_cat_CIS: Attagene CIS-FACTORIAL HepG2 Assay for human T-Cell-Factor with beta-catenin (TCF/b-cat) (AID 2282965). The conditions noted are these: HepG2 TCF/beta-catenin cis-reporter transcription, actives raise or lower the signal. Put shortly: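 Endogenous TCF/LEF activity read as reporter transcript level via RT-PCR and capillary electrophoresis fluorescence in transfected HepG2, 24 h exposure; gain or loss of signal fitted against DMSO controls.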

Assay [8] can be described thus: ATG_TAL_CIS: Attagene CIS-FACTORIAL HepG2 Assay for human TAL Basal Promoter (AID 2282966).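 Also: background control endpoint measuring basal TAL promoter reporter mRNA not a specific factor.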 Particulars: HepG2 Attagene cis-factorial TAL promoter reporter; actives raise or lower the signal. Put shortly: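 HepG2 cells transiently transfected with multiplexed cis-promoter reporter units, dosed 24 h. Reporter mRNA quantified by RT-PCR, 6-FAM labelling, HpaI digestion and capillary electrophoresis; TAL basal promoter serves as background control, fitted bidirectionally versus DMSO.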

Assay [9] is described as follows: ATG_TGFb_CIS: Attagene CIS-FACTORIAL HepG2 Assay for human Transforming Growth Factor (TGF) (AID 2282967). The conditions noted are these: HepG2 Attagene CIS TGFb reporter, mRNA transcription; actives raise or lower the signal. Put shortly: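 Transcript-level reporter readout: HepG2 transfectants, 24 h exposure, RNA to cDNA, reporter-specific PCR, fluorescent primer extension, capillary sizing against ROX standards. Gain- or loss-of-signal relative to DMSO.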

The nature of assay [10]: ATG_VDRE_CIS: Attagene CIS-FACTORIAL HepG2 Assay for human Vitamin D Receptor Element (VDRE) (AID 2282968). Particulars: HepG2 VDRE cis-reporter transcription, actives raise or lower the signal. Put shortly: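 Reporter mRNA induction, quantified by capillary electrophoresis of fluorescently labelled RT-PCR products, was read 24 h after dosing HepG2 cells carrying transiently transfected cis-regulated reporter units; gain or loss relative to DMSO.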

Assay [11] has as its target Nuclear receptor subfamily 1 group I member 3 (Homo sapiens) (UniProt Q14994). As to the kind of experiment: ATG_CAR_TRANS: Attagene TRANS-FACTORIAL HepG2 Assay for human Constitutive Androstane Receptor (CAR) (AID 2282969; active = hit-call score of the fitted dose curve at least 0.9, where 1 is the maximum;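 also: activators raise reporter mRNA above DMSO so AC50 marks induction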). Particulars: HepG2 Attagene TRANS-FACTORIAL CAR reporter. In outline: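 Readout is reporter mRNA induction, quantified by fluorescent primer extension and capillary electrophoresis after RT-PCR. Cells were HepG2 transiently carrying chimeric NR-Gal4 constructs with GAL4-UAS reporters, treated for 24 h; activity scored upward from DMSO.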

For assay [12], the target named is X-box-binding protein 1 (Homo sapiens) (UniProt P17861). Kind of assay: ATG_Xbp1_CIS: Attagene CIS-FACTORIAL HepG2 Assay for human X-box Binding Protein 1 (XBP1) (AID 2282972). The conditions noted are these: HepG2 XBP1 cis-element reporter, Attagene multiplex; actives raise or lower the signal. In outline: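 After a 24-hour chemical exposure of HepG2 cells carrying cis-regulated reporters, reporter mRNA levels are assessed. Quantification uses RT-PCR, 6-FAM labelling and capillary electrophoresis. Gain- or loss-of-signal is fitted against DMSO.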
Sequence of X-box-binding protein 1 (Homo sapiens) (P17861 whole entry, looked up): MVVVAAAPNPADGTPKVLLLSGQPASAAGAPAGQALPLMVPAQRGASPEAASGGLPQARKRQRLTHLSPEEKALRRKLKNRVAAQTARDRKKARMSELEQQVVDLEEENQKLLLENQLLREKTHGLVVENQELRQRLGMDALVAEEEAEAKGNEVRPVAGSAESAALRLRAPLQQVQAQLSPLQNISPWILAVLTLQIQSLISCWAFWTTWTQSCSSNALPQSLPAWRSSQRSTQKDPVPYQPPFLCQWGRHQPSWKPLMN

The nature of assay [13]: ATG_M_19_TRANS: Attagene TRANS-FACTORIAL HepG2 Assay for M19 Transcription Factor (Internal Marker) (AID 2282974; active = hit-call score of the fitted dose curve at least 0.9, where 1 is the maximum). Particulars: HepG2 Attagene TRANS-FACTORIAL M19 internal marker reporter. Put shortly:
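Gain-of-signal in reporter mRNA, relative to DMSO, was scored from capillary electrophoresis fluorescence. HepG2 cells carried transiently transfected multiple reporter transcription units and were incubated with test chemicals for 24 h.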

The target in assay [14] is Bile acid receptor (Homo sapiens) (UniProt Q96RI1). As to the kind of experiment: ATG_FXR_TRANS: Attagene TRANS-FACTORIAL HepG2 Assay for Farnesoid X Receptor (FXR) (AID 2282979; active = hit-call score of the fitted dose curve at least 0.9, where 1 is the maximum;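 also: hits raise reporter mRNA above DMSO so AC50 marks FXR activation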). Particulars: HepG2 Attagene TRANS FXR-GAL4 reporter transcription. In outline:
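HepG2 cells were transiently transfected with GAL4-UAS reporters driven by chimeric NR-Gal4 proteins and dosed for 24 h. Reporter mRNA was quantified by RT-PCR, fluorescent labelling, HpaI digestion and capillary electrophoresis, with gain of signal scored versus DMSO.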

Assay [15] can be described thus: ATG_GAL4_TRANS: Attagene TRANS-FACTORIAL HepG2 Assay for GAL4 (Internal Marker) (AID 2282976; active = hit-call score of the fitted dose curve at least 0.9, where 1 is the maximum). The conditions noted are these: HepG2 Attagene TRANS GAL4 internal marker reporter. In outline: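 Background-control readout: GAL4-UAS reporter transcript in transiently transfected HepG2 cells after 24 h compound exposure. Measured by RT-PCR, 6-FAM primer extension, HpaI digest and capillary electrophoresis; gain-of-signal fit versus DMSO.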

The target in assay [16] is Glucocorticoid receptor (Homo sapiens) (UniProt P04150). Kind of assay: ATG_GR_TRANS: Attagene TRANS-FACTORIAL HepG2 Assay for human Glucocorticoid Receptor (GR) (AID 2282978; active = hit-call score of the fitted dose curve at least 0.9, where 1 is the maximum;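 also: activators score as hits since higher reporter transcript over DMSO is fitted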). Particulars: HepG2 Attagene TRANS GR reporter, mRNA transcription. In outline: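 HepG2 transient transfection, multiple reporter units, GAL4-UAS under NR-GAL4 chimera control. 24 h treatment. Reporter mRNA by RT-PCR/CE fluorescence, DMSO as negative control.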
Sequence of Glucocorticoid receptor (Homo sapiens) (P04150 whole entry, looked up, the tested form may be a part): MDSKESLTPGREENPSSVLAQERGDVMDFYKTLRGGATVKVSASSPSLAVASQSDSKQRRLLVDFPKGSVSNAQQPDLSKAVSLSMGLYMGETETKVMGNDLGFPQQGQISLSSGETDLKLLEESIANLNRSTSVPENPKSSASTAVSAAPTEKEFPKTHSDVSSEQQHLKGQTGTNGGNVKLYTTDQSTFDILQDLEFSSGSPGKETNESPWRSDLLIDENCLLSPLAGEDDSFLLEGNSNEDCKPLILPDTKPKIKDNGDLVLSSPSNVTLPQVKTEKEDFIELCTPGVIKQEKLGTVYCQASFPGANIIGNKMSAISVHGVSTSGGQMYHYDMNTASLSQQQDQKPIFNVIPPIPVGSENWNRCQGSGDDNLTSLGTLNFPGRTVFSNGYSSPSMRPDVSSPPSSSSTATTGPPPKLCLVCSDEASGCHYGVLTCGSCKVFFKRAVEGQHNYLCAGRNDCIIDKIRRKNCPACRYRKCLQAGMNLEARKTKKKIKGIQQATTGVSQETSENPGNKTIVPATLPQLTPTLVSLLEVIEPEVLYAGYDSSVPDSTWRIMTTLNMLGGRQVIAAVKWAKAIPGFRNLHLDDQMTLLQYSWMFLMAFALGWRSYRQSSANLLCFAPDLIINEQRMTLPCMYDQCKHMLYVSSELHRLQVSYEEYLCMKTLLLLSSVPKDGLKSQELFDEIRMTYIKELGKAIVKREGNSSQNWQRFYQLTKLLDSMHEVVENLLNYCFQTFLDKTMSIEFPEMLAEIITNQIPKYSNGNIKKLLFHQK

The record followed here is PubChem BioAssay (EPA / NIEHS).

SMILES strings stand for the structures. Results filed as inconclusive are left out. Active and inactive are the calls of the source. The calls were made as follows, unless noted: active = hit-call score of the fitted dose curve at least 0.9, where 1 is the maximum; inactive = score below 0.9.

Sequence of Nuclear receptor subfamily 1 group I member 3 (Homo sapiens) (Q14994 whole entry, looked up, the tested form may be a part): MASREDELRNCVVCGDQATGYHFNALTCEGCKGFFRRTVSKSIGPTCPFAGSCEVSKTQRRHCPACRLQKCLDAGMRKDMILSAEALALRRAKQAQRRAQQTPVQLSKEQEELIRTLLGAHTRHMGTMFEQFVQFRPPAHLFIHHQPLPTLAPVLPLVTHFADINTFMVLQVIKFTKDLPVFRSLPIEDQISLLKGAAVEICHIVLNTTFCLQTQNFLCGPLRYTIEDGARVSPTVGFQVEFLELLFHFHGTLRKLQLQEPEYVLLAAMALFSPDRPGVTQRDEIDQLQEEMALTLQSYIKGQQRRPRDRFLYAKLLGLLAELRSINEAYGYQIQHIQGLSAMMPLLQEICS
Sequence of Signal transducer and activator of transcription 3 (Homo sapiens) (P40763 whole entry, looked up): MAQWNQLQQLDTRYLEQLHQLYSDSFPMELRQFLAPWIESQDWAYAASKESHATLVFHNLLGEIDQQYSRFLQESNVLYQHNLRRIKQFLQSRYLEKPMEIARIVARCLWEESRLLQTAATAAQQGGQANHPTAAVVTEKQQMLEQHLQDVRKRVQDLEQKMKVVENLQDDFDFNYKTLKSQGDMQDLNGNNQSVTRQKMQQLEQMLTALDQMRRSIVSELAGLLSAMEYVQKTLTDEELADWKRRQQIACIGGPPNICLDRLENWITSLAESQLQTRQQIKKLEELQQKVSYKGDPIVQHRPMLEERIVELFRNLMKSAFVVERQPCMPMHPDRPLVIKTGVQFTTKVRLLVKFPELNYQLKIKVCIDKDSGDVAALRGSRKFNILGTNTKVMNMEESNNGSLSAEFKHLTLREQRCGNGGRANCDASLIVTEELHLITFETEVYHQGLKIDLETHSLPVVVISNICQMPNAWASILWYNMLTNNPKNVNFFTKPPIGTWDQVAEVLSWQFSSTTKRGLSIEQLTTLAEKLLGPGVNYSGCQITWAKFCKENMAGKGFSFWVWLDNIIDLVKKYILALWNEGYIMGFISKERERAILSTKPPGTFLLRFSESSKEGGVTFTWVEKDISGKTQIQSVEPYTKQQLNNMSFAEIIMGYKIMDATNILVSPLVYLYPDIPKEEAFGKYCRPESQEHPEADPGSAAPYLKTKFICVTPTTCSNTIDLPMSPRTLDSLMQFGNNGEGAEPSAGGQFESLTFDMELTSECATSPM
Sequence of Bile acid receptor (Homo sapiens) (Q96RI1 whole entry, looked up, the tested form may be a part): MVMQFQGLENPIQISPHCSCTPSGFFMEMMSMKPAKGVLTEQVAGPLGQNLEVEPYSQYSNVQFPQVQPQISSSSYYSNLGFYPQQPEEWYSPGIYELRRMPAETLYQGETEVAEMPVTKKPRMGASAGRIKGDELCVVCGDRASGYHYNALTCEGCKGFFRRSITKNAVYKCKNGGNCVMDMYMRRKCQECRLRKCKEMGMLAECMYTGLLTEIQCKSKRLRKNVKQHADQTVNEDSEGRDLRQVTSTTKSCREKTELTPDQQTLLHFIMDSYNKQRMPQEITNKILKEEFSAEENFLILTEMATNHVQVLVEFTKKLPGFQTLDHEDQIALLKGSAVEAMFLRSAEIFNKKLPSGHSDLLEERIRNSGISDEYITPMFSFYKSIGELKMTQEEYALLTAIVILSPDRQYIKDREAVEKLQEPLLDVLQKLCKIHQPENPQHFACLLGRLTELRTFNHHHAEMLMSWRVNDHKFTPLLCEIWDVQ

With `COP(=S)(OC)Oc1cc(Cl)c(I)cc1Cl`, the half-maximal activity concentration (AC50) in assay [1] is 15 µM (active); in assay [2] it was 33.4 µM (active); in assay [3] it was 33.4 µM (active); in [4], 37.3 µM (active); in assay [7], 48.6 µM (active); in assay [10] it was 24.7 µM (active). Also, in assay [12], the AC50 is 38.6 µM (active). In addition, the compound was called inactive in [5], in [6], in assay [8], in assay [9], in assay [11] and in assay [13]. Further, the call in assay [14] was inactive.

For the compound `C#CCO`, the outcome in [1], in assay [2], in assay [3], in [4], in assay [5] and in assay [6] was inactive. Moreover, the result in [7], in assay [8], in assay [9], in assay [10], in [11] and in assay [12] was inactive. In addition, in assay [15], the compound was classed as inactive.

On to `c1cc[c]([Sb]([c]2ccccc2)[c]2ccccc2)cc1`, for which the compound was classed as inactive in [1], in assay [2], in assay [3], in assay [4], in assay [5] and in [6]. The call in assay [7], in assay [8], in assay [10], in assay [11], in assay [12] and in assay [16] was inactive. Also, in assay [14], the outcome was inactive. The AC50 in assay [9] was 41.1 µM (active).

As for `CC(C)(COCC1CO1)COCC1CO1` (stereo not given), the call in [1], in assay [2], in assay [3], in assay [4], in assay [5] and in assay [6] was inactive. In addition, the outcome in assay [7], in [8], in [9], in [11], in [12] and in assay [13] was inactive. The call in assay [14] was inactive. In addition, in assay [10], the half-maximal activity concentration (AC50) was 38.7 µM (active).

For orientation: AC50 means the midpoint of the concentration-response curve, whichever way the signal moves.
